Assay outcomes from PubChem BioAssay.
A selection: hits, their analogues and other compounds. The true share with any hit is near 2.3%.
A549 tox-1: Nrf2 qHTS screen for inhibitors: counterscreen for cytotoxicity; A549 ARE-Fluc cells, CellTiter-Fluor viability, 18-24 h; Potency, µM (highest dose often 46 µM), most hits filed as inhibitors; actives 0.16% (n = 390,000); AID 504648, 2011
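A549 ARE-Fluc cells in 5% FBS OPTI-MEM, 5000 cells/well, rested 2 h then exposed to compounds in concentration-response for 18-24 h at 37 °C. Viability by CellTiter-Fluor fluorescence (Ex 405/Em 525) after 30 min; luciferase luminescence (BugLite, 15 min, RT) read afterwards.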
Nrf2 ARE act: qHTS of Nrf2 Activators; actives 0.31% (n = 410,000); AID 624171, 2012; AREc32 ARE-luciferase reporter (MCF7-derived line), luminescence, 24 h; Potency, µM (highest dose often 46.1 µM), most hits filed as activators; also: nearly all actives have a fitted effect of over 65% in size
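AREc32 cells carrying an ARE-driven firefly luciferase, 1000 cells/well in OPTI-MEM with 5% FBS, dosed after overnight attachment and incubated 24 hr at 37 deg C. Steady-Glo luminescence read after 30 min at RT.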
Nrf2 inh: Nrf2 qHTS screen for inhibitors; A549 ARE-Fluc reporter, luciferase luminescence, 18-24 h; Potency, µM (titrated, usually from 46 µM), most hits filed as inhibitors; actives 2.1% (n = 360,000); AID 504444, 2011; also: nearly all actives have a fitted effect of over 60% in size
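Cells were seeded and rested 2 h, then exposed to compounds for 18-24 h. CellTiter-Fluor was read first as a viability measure. BugLite was added 15 min before the final luminescent read of ARE-luciferase activity in A549 cells.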
miR-21 reporter: qHTS Assay for Modulators of miRNAs and/orActivators of miR-21; HeLa miR-21 FLuc reporter, luciferase, 48 h; Potency, µM (doses to about 38.3 µM), hits mostly activators; 340,000 tested, under 10 active;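 also: miR-21 action dims this reporter so a rising signal means less miR-21 action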
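HeLa cells stably expressing CMV-driven firefly luciferase with a downstream miR-21 binding sequence, endogenously expressing miR-21, were treated with titrations (up to about 40uM final) for 48 hours at 37 degree Celsius. Luciferase luminescence was read after lysis.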
Mito fusion act: qHTS Assay for Small Molecule Inhibitors of Mitochondrial Division or Activators of Mitochondrial Fusion; S. cerevisiae fusion-defective mutant growth rescue, CellTiterGlo 48 h; Potency, µM (highest dose often 46.1 µM), actives largely listed as activators; actives 0.23% (n = 320,000); also: nearly all actives have a fitted effect of over 45% in size
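Luminescent cell viability in 1536-well qHTS format served as the measure of rescued growth in ts fusion-mutant S. cerevisiae cultured on non-fermentable YPEG for 48 hours at 37C.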
Glioma ERSR ind: qHTS for Inducers of the Endoplasmic Reticulum Stress Response (ERSR) in Human Glioma: qHTS; U87-MG GRP78 promoter luciferase reporter, 16 h; actives 0.02% (n = 420,000); Potency, µM, most hits filed as activators; also: series mostly up to about 76 µM; nearly all actives have a fitted effect of over 35% in size
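Stably transfected U87-MG human glioma cells carrying a GRP78-based luminescent sensor were seeded at 1000 cells/well, pin-dosed with compounds and incubated 16 h. Luciferase reagent was then added, and end-point luminescence was read after 10 min at room temperature.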
FLuc counter 3: Nrf2 qHTS screen for inhibitors: Purified Fluc Biochemical Counterscreen for Hit Validation; shares compounds with Nrf2 inh; purified firefly luciferase, luminescence inhibition; Potency, µM (series often up to 57.5 µM), actives largely listed as inhibitors; actives 4% (n = 1,400); AID 720522, 2013; also: nearly all actives have a fitted effect of over 65% in size
Target sequence (P08659 whole entry, looked up): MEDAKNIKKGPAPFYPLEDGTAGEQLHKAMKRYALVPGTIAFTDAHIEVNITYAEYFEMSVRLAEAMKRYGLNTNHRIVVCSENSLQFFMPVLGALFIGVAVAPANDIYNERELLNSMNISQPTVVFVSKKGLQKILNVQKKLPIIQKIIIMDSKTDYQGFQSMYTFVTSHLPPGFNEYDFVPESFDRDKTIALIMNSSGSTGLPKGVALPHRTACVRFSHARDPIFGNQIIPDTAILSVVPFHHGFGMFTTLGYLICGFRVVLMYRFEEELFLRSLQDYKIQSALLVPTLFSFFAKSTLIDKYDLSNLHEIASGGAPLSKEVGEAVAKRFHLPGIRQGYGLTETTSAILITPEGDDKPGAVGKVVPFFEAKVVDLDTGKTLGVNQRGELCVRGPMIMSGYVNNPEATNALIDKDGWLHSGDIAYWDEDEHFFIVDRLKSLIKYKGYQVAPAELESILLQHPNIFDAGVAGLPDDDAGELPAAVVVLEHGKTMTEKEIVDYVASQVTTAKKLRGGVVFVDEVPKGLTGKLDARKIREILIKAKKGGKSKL
A549 tox-2: Nrf2 qHTS screen for inhibitors: A549 ARE-Fluc Cytotoxicity Counterscreen for Hit Validation; shares compounds with Nrf2 inh; A549 ARE-Fluc cells, cytotoxicity counterscreen; Potency, µM (top dose mostly 46.1 µM), usual class: inhibitors; actives 2% (n = 1,400); AID 720523, 2013;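 also: cells exposed to compounds for 18 to 24 hours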
ARE-Fluc inh: Nrf2 qHTS screen for inhibitors: Nrf2 A549 ARE-Fluc Confirmation Assay for Hit Validation. actives 74% (n = 1,400). AID 720524, 2013. shares compounds with Nrf2 inh. A549 ARE-firefly luciferase reporter, luminescence. Potency, µM (highest dose often 46.1 µM), most hits filed as inhibitors; also: nearly all actives have a fitted effect of over 65% in size
Each line names hits and unclear results; the compound was inactive in the other large screens (follow-up assays come after a bar, where shown). Calls follow the shape of the dose curve; as a rule, active = well fitted curve in the direction sought with a large enough effect; inconclusive = small, poorly fitted or top-dose-only effect, or another doubt; inactive = no such curve, though single readings can be large; an effect the other way counts as inactive or inconclusive.

O=C(N/N=C/c1ccc([N+](=O)[O-])s1)c1ccncc1	Nrf2 ARE act inconclusive, Nrf2 inh inconclusive, Glioma ERSR ind inconclusive
COc1ccccc1N1C(=O)c2ccccc2NC1c1ccncc1 (configuration not stated)	none (no result: Nrf2 inh)
Cc1ccc(C)c(NC(=S)NC(NC(=O)/C=C/c2ccccc2)C(Cl)(Cl)Cl)c1 (configuration not stated)	Nrf2 inh 8.2µM | FLuc counter 3 inactive | A549 tox-2 inconclusive | ARE-Fluc inh 0.37µM
Cc1ccc(C(=O)NCc2cccc(C(F)(F)F)c2)cc1S(=O)(=O)N1CCCCC1	Nrf2 inh 3.7µM (no result: miR-21 reporter) | FLuc counter 3 inactive | A549 tox-2 inactive | ARE-Fluc inh inconclusive
N=c1ccn(Cc2cccc(F)c2)cc1	A549 tox-1 inconclusive, Nrf2 inh 2.1µM | FLuc counter 3 inactive | A549 tox-2 inactive | ARE-Fluc inh 5.8µM
CC(=O)c1ccc(N2CCN(S(=O)(=O)c3ccc4c(c3)CC(C)N4C(=O)C3CC3)CC2)cc1 (configuration not stated)	Nrf2 inh 5.8µM | FLuc counter 3 inactive | A549 tox-2 inactive | ARE-Fluc inh 3.7µM
O=C(CSc1c2c(nc3ccc(Cl)cc13)CCCC2)N1CCN(c2cccc(Cl)c2)CC1	Nrf2 inh 9.2µM (no result: Mito fusion act) | FLuc counter 3 inactive | A549 tox-2 inconclusive | ARE-Fluc inh inconclusive
COc1ccc(-c2nnc(NC(=O)c3ccc(S(=O)(=O)N4CCc5ccccc5C4)cc3)o2)cc1	Nrf2 inh 2.8µM | FLuc counter 3 inactive | A549 tox-2 inactive | ARE-Fluc inh 8.2µM
Nc1ccn([C@@H]2O[C@H](C(=O)N3CCN(Cc4ccccn4)CC3)[C@@H](O)[C@H]2O)c(=O)n1	none (no result: A549 tox-1, Nrf2 inh, miR-21 reporter, Mito fusion act, Glioma ERSR ind)
COc1ccc(Br)cc1CN(C)C(=O)Cc1ccc(OC)c(S(=O)(=O)N2CCOCC2)c1	Nrf2 inh 8.2µM (no result: miR-21 reporter) | FLuc counter 3 inactive | A549 tox-2 inactive | ARE-Fluc inh inactive
CC(=O)c1cccc(NS(=O)(=O)c2ccc(C(=O)Nc3ccccc3)cc2)c1	Nrf2 inh 7.3µM | FLuc counter 3 inactive | A549 tox-2 inactive | ARE-Fluc inh 4.1µM
Cc1ccc(NC(=O)COc2cccnc2[N+](=O)[O-])cc1S(=O)(=O)N1CCCCC1	A549 tox-1 inconclusive, Nrf2 inh 7.3µM | FLuc counter 3 inactive | A549 tox-2 inactive | ARE-Fluc inh inconclusive
COc1cc2c(cc1OC)/C(=C/C(=O)N1CCOCC1)NC(C)(C)C2	none (no result: Nrf2 inh)
O=S(=O)(c1ccc2c(c1)OCCO2)N1CCN(S(=O)(=O)c2c(F)cccc2F)CC1	A549 tox-1 inconclusive (no result: Nrf2 ARE act, miR-21 reporter, Mito fusion act, Glioma ERSR ind)
Cc1cc(C)c(S(=O)(=O)NCc2ccncc2)c(C)c1	Nrf2 inh inconclusive | FLuc counter 3 0.11µM | A549 tox-2 inactive | ARE-Fluc inh 0.21µM
O=C(N/N=C\c1ccc(Cl)cc1)C1=NOC2COC3(CCN(c4ccc([N+](=O)[O-])cc4)CC3)OCC12 (configuration not stated)	A549 tox-1 inconclusive, Nrf2 inh 2.6µM | FLuc counter 3 inactive | A549 tox-2 inactive
COc1cc(C)c(Br)cc1S(=O)(=O)NCc1ccncc1	Nrf2 inh 3.3µM | FLuc counter 3 inactive | A549 tox-2 inactive | ARE-Fluc inh inactive
CC(=O)c1c(C)[nH]c(C(=O)OCC(=O)Nc2ccc(Cl)c(S(=O)(=O)N(C)C)c2)c1C	Nrf2 inh 9.2µM, miR-21 reporter inconclusive | FLuc counter 3 inactive | A549 tox-2 inactive | ARE-Fluc inh 9.2µM
Cc1ccc(-c2csc3nc(-c4ccncc4)[nH]c(=O)c23)cc1	Nrf2 inh inconclusive | FLuc counter 3 inactive | A549 tox-2 inactive | ARE-Fluc inh 1.8µM
Cc1cc(S(=O)(=O)NCC(C)C)ccc1OCC(=O)NCc1ccco1	none
CC1Sc2ccc(S(=O)(=O)CCC(=O)N3CCN(c4ccccc4)CC3)cc2NC1=O (configuration not stated)	none
CC(C)(C)NC(=O)C(c1ccncc1)N(CC1CCCO1)C(=O)Cn1nnc(-c2ccc(F)cc2)n1 (configuration not stated)	none
COc1ccc(CCNC(=O)Nc2cccc([N+](=O)[O-])c2)cc1OC	none
Nc1ccn(Cc2cccc(F)c2)n1	none
COc1cc(F)c(S(=O)(=O)N2CCN(S(=O)(=O)c3cccc(NC(C)=O)c3)CC2)c(F)c1	none (no result: Nrf2 ARE act, miR-21 reporter, Mito fusion act, Glioma ERSR ind)
COc1ccc(C(=O)N2CCN(c3cnn(-c4ccccc4)c(=O)c3Cl)CC2)cc1	none
COC(=O)c1cccc(CN2C(=O)SC(Nc3ccccc3)C2=O)c1 (configuration not stated)	none
CC(=O)c1ccc(N2CCN(S(=O)(=O)c3ccc4c(c3)CC(C)N4C(C)=O)CC2)cc1 (configuration not stated)	Nrf2 inh 5.8µM | FLuc counter 3 2.7µM | A549 tox-2 inactive | ARE-Fluc inh inactive
Cc1cccc(C)c1NC(=O)NCCc1c[nH]c2ccccc12	none (no result: Mito fusion act)
O=C(Nc1cccc(O)c1)c1ccc([N+](=O)[O-])cc1Cl	none
COc1ccc(-c2csc(NC(=O)c3ccc(S(=O)(=O)N4CCc5ccccc5C4)cc3)n2)cc1	Nrf2 inh 5.2µM | FLuc counter 3 inactive | A549 tox-2 inactive | ARE-Fluc inh inactive
Cc1ccc(S(=O)(=O)NCc2ccncc2)c(C)c1C	Nrf2 inh 1.5µM | FLuc counter 3 inactive | A549 tox-2 inactive | ARE-Fluc inh 6.5µM
CCc1ccc(CNC(=O)CSc2c3c(nc4ccc(Cl)cc24)CCCC3)cc1	none (no result: Mito fusion act)
Cc1ccc(S(=O)(=O)CC2CSc3nc4ccccc4n32)cc1 (configuration not stated)	Nrf2 inh 0.73µM | FLuc counter 3 inactive | A549 tox-2 inactive | ARE-Fluc inh 1.3µM
COc1cccc(C(=O)Nc2c(C(=O)NC(C)(C)C)oc3ccccc23)c1	Nrf2 inh inconclusive (no result: Mito fusion act) | FLuc counter 3 inactive | A549 tox-2 inactive | ARE-Fluc inh inactive
CCOc1ccc(S(=O)(=O)N(CC(=O)Nc2cccnc2)c2ccc(F)cc2)cc1	none
Cc1ncnc2nc[nH]c12	none (no result: A549 tox-1, Nrf2 ARE act, Nrf2 inh, miR-21 reporter, Mito fusion act) | FLuc counter 3 inactive | A549 tox-2 inactive | ARE-Fluc inh 5.8µM
